# ALDH1A1 inh: blocks purified human ALDH1A1 activity; Purified ALDH1A1, NADH fluorescence, propionaldehyde substrate; Potency, µM (top dose mostly 75.3 µM), inactives show at the top dose activity, negative = inhibition, most hits filed as inhibitors; 7.3% of 220,000 active;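 also: potency is read from the fitted curve at half-maximal effect; plate controls were no enzyme wells and a reference inhibitor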
# Target sequence (P00352 whole entry, looked up): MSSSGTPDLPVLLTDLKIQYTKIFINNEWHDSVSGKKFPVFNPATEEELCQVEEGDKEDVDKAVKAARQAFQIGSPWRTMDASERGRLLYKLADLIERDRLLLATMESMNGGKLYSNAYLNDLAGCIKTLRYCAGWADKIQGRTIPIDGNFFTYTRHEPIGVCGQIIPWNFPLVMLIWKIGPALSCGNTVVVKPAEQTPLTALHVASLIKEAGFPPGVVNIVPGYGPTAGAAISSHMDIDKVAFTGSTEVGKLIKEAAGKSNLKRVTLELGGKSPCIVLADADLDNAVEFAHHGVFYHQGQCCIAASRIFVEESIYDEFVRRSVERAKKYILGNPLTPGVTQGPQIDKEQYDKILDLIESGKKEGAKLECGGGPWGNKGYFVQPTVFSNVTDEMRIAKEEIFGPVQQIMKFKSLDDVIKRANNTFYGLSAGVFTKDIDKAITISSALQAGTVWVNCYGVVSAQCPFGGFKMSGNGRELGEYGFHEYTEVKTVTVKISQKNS
# NPSR antagonist: antagonists of human neuropeptide S receptor cAMP signaling; AID 1461; Q6W5P4; Potency, µM (series often up to 38.3 µM), without a hit: at the top dose activity change, negative = inhibition, usual class: inhibitors; 1% of 220,000 active; CHO-NPSR cells, cAMP TR-FRET, antagonist mode; active = well fitted curve in the direction sought with a large enough effect; inconclusive = small, poorly fitted or top-dose-only effect, or another doubt; inactive = no such curve, though single readings can be large; an effect the other way counts as inactive or inconclusive; also: potency is read from the fitted curve at half-maximal effect; nearly all actives have a fitted effect of over 50% in size
# JMJD2E inh: JMJD2E (human) inhibition. B2RXH2. JMJD2E catalytic domain, FDH-coupled NADH fluorescence (FDH is formaldehyde dehydrogenase). Potency, µM (top dose mostly 57.1 µM), for the others: at the top dose activity change, negative = inhibition, hits mostly inhibitors. 1.6% of 230,000 active. AID 2147;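 also: potency is read from the fitted curve at half-maximal effect; 0% = wells with enzyme and -100% = buffer wells without enzyme; nearly all actives have a fitted effect of over 50% in size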
# FBPA coupling cs: counter-screen for Giardia aldolase inhibitors: coupling enzyme system; AID 2472; 0.67% of 290,000 active; activity change, negative = inhibition, % at 58.2 µM, hits read low; coupling enzyme system counterscreen, AmpLite Red fluorescence; in the data active = activity change below about -30%
#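 Activity here indicates interference with the coupling reaction, not aldolase inhibition. Compounds at 57.5 uM final met coupling enzymes for 10 min at RT; substrate and AmpLite Red detection followed, with a 525/598 nm fluorescence read after 20 min.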
# Sfp PPTase inh: Sfp phosphopantetheinyl transferase inhibition; Q9F4F7; Biochemical Sfp PPTase activity, qHTS; Potency, µM, inactives show largest response in the series, negative = inhibition, hits mostly inhibitors; 3.5% of 310,000 active; AID 1490; active = well fitted curve in the direction sought with a large enough effect; inconclusive = small, poorly fitted or top-dose-only effect, or another doubt; inactive = no such curve, though single readings can be large; an effect the other way counts as inactive or inconclusive;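 also: the enzyme is Sfp with the accession as filed and its product quenches rhodamine fluorescence; potency is read from the fitted curve at half-maximal effect; 0% = enzyme reaction without inhibitor and -100% = no enzyme wells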
#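 Step 1, compound plus 15 nM Sfp-PPTase, 15 min, room temperature. Step 2, add rhodamine-CoA (5 uM) and BHQ-2-YbbR (12.5 uM). Step 3, read 525/598 nm fluorescence at 0 and 30 min.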
# RGS12 GoLoco inh: blocks human Gai1 binding to RGS12 GoLoco peptide, red readout. Gai1:RGS12 GoLoco peptide FP, rhodamine, 10 min. Potency, µM (titrated, usually from 61.6 µM), for inactives: at the top dose activity, negative = inhibition, actives largely listed as inhibitors. 0.44% of 230,000 active. AID 880; active = well fitted inhibition curve with a large enough effect, not every such curve was filed as active; inactive = no such curve, though single readings can be large or run the other way; also: potency is read from the fitted curve at half-maximal effect; nearly all actives have a fitted effect of over 30% in size
# An asterisk follows results filed as active; ? = inconclusive; . = no result given; [ ] = dose if it differs, or a comment. Sampled rows, rich in hits. Any-hit rate of the full collection: about 8.5%. Unless noted, calls follow the shape of the dose curve; as a rule, active = well fitted inhibition curve with a large enough effect (not every such curve was filed as active); inconclusive = small, poorly fitted or top-dose-only effect, or another doubt; inactive = no such curve, though single readings can be large or run the other way. Unless noted, % is scaled to controls: 0 for no effect and ±100 for the full control effect.
SMILES,ALDH1A1 inh,NPSR antagonist,JMJD2E inh,FBPA coupling cs,Sfp PPTase inh,RGS12 GoLoco inh
COc1cccc(NC(=O)COC(=O)CCCc2c[nH]c3ccccc23)c1,-4%,-6%[46.1 µM],-8%,-2,15%,20%
CCn1c(C)[n+](Cc2ccccc2)c2ccc(C(=O)OC)cc21,-4%,24%,-22%,-1,-8%,1.3µM*
CC(C)N(CCn1cnc2c([nH]c3ccccc32)c1=O)C(C)C,.,-4%,?,2,2%,0%
CCOC(=O)c1cnc2c(C)cc(Cl)cc2c1N1CCN(C)CC1,.,.,.,2,-1%,.
NS(=O)(=O)c1ccc(Cc2ncc(C(F)(F)F)cc2Cl)s1,0%,-4%[46.1 µM],-3%,1,11%,12%
Oc1ccc(C2C(c3ccccc3)=NN=C(c3ccc(Cl)cc3)N2O)c(O)c1 (configuration not stated),11µM*,-38%,-11%,-2,-22%,165%
Cc1ccn(CC(=O)N2CCCC(N3CCN(Cc4ccc5c(c4)OCO5)CC3)C2)n1 (configuration not stated),.,.,.,.,13%,.
Nc1nc(-c2cc(-c3ccccc3)no2)cs1,.,.,.,-3,7%,.
Cc1cnnn1-c1ccc(C(=O)CCl)cc1,0.89µM*,2%[46.1 µM],-9%,.,?,-2%
Cc1ccccc1-c1nccc(-n2ccnc2)n1,-4%,.,-26%,-4,56µM*,-13%
COC(=O)C1=C(C)N(CCCC(=O)O)C(=O)NC1c1cc2c(cc1[N+](=O)[O-])OCO2 (configuration not stated),?,-4%,?,-9,32µM*,-36%
N=C1CCCN1c1ccccc1O,.,3%,-8%,-2,13%,3%
O=C(CSc1nc2ncc(Cl)cc2[nH]1)N(Cc1ccccc1)C1CCS(=O)(=O)C1 (configuration not stated),?,-13%,-1%,1,1%,6%
COc1cc(/C=C/C(=O)Nc2nnc(C(C)(C)C)s2)cc(OC)c1OC,?,-8%,-6%,4,50µM*,7%
Cc1cc(C(C)(C)C)cc(S(=O)(=O)Nc2ccc(O)c(C(=O)O)c2)c1C,4µM*,-3%[46.1 µM],?,13,89µM*,-17%
COc1ccc(OCc2nn3c(-c4cccc(OC)c4)nnc3s2)cc1,5%,-41%[46.1 µM],-3%,4,?,8%
Cc1sc2nc(C)n(/N=C/N(C)C)c(=O)c2c1C,.,5%,1%,1,6%,-33%
CCCOc1cccc(-c2cc(C(=O)N/N=C/c3ccccn3)c3ccccc3n2)c1,.,.,.,.,10%,.
COc1ccccc1N1CCN(C[C@@H](O)COc2cccc3ccccc23)CC1,?,.,?,-6,-17%,3%
CCOC(=O)c1c(NC(=S)NC)sc2c1CC(C)(C)SC2,25µM*,-32%,?,0,20µM*,7%
C#CCNC(=O)C1=C[C@H](c2ccc3c(c2)OCO3)C[C@H](OCc2ccc(CO)cc2)O1,28µM*,10%,-27%,2,-7%,4%
CCc1cccc2c1NC1(CCCC1)CC2C (configuration not stated),.,-47%,?,-4,56µM*,16%
CCCCCOc1ccc(NC(=O)CSc2cccc3cccnc23)cc1,?,-54%,?,1,-20%,-8%
Cc1ccc(/C=C/C2=CC3(C)CC2(C)C(c2ccc(C)cc2)CC3=O)cc1 (configuration not stated),?,.,.,0,8%,.
c1ccc(-c2nc(-c3ccco3)cs2)nc1,?,-7%[46.1 µM],?,-1,45µM*,-1%
SMILES,ALDH1A1 inh,NPSR antagonist,JMJD2E inh,FBPA coupling cs,Sfp PPTase inh,RGS12 GoLoco inh
CCOC(=O)c1ccc(N2C(=O)CC(NC3CCN(C(=O)c4ccc(F)cc4)CC3)C2=O)cc1 (configuration not stated),14µM*,-4%[46.1 µM],-2%,5,-8%,2%
N#C/C(=N\Nc1ccc(S(=O)(=O)N2CCc3ccccc32)cc1)C(N)=S,6.3µM*,-31%,-4%,8,?,1%
N#Cc1ccc(CSc2nnc(-c3c[nH]c4ccccc34)n2-c2ccccc2)cc1,?,-45%,8%,1,13%,5%
COc1ccc(C(C)=O)cc1COC(=O)c1ccc(N)c([N+](=O)[O-])c1,10µM*,-14%,-3%,0,-20%,7%
O=C(CN(Cc1ccco1)C(=O)c1ccc(Cl)cc1)Nc1ccc(Cl)c(Cl)c1,?,-53%,16%,0,17%,-2%
COc1ccccc1CNc1nc(-c2ccc(C(=O)N(C)C)cc2)nc2ccccc12,-1%,.,.,7,-11%,6%
COC(=O)C1=C(O)/C(=C\c2cc(C)n(-c3ccccc3F)c2C)N=C1C,11µM*,-24%,22µM*,4,4%,62%
CCN(CC)CCNC(=O)c1ccc(NC(=O)c2cccc(S(=O)(=O)Nc3ccc(C)cc3)c2)cc1,-3%,-25%,0%,0,40µM*,7%
O=C(NC(=S)Nc1ccccc1N1CCCC1)c1ccco1,.,?,-25%,-38*,32µM*,6%
COc1ccc2c(C=O)c[nH]c2c1,6.3µM*,18%,?,0,8%,5%
O=C1c2cccc3c([N+](=O)[O-])ccc(c23)C(=O)N1c1nccs1,-13%,10µM*,1%,-11,15%,-7%
O=C(C1CCCN1S(=O)(=O)c1cccc2nsnc12)N1CCCCCC1 (configuration not stated),.,7%,4%,-3,26%,-4%
C=CCOc1ccccc1CNc1ccc2c(c1)OCCO2,?,-1%,?,-37*,-20%,-1%
O=S(=O)(Nc1ccc2c(c1)OCCO2)c1c(F)cccc1F,.,.,.,-2,-4%,.
Cc1nc(N/N=C/c2ccccn2)sc1C,-12%,4µM*,13µM*,-2,-10%,3%
Cc1cccc(CS(=O)(=O)c2ncc(CO)n2C)c1,.,.,.,-4,16%,.
CC(=O)c1cccc(NC(=O)C23CC4CC(C2)CC(n2cncn2)(C4)C3)c1,10%,7%,12%,-8,13%,16%
COc1ccc(S(=O)(=O)Nc2ncccc2C)c2ccccc12,.,.,.,0,14%,.
CCn1c(O)c(/C=N/N=C2CCCCC2)c2cc(C3=NNC(=O)CC3)ccc21,.,10%,?,-35*,?,252%
COc1ccccc1NC(=S)NC(=O)c1c(-c2ccccc2Cl)noc1C,0.89µM*,-38%,-3%,-5,11%,16%

# Bioassay records: PubChem BioAssay, National Center for Advancing Translational Sciences (NCATS)
